# Sampled rows, rich in hits. Any-hit rate of the full collection: about 8%.
# ELG1 repair inh: qHTS screen for small molecules that inhibit ELG1-dependent DNA repair in human embryonic kidney (HEK293T) cells expressing luciferase-tagged ELG1. HEK293T ELG1-luciferase reporter, luminescence, 16 h; DNA damage induced by 5-fluorouridine. Potency, µM (highest dose often 46.1 µM), hits mostly inhibitors. 330,000 compounds, 2.3% hits. AID 504467, 2011; note: nearly all actives have a fitted effect of over 55% in size
#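 Luminescence from the luciferase reporter, measured 30 min after ONE-Glo reagent at room temperature, was the read-out. Beforehand, 2,000 cells per well were exposed for 16 hr at 37 °C to 5-fluorouridine together with compound or vehicle.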
# VP16 counter: VP16 counterscreen qHTS for inhibitors of ROR gamma transcriptional activity; Drosophila S2 Gal4-VP16 UAS-luciferase, luminescence, 20 h; Potency, µM (series often up to 53.6 µM), usual class: inhibitors; 310,000 compounds, 3.5% hits; AID 2546, 2010;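 note: Gal4-VP16 expression switched on by copper sulfate through the metallothionein promoter; nearly all actives have a fitted effect of over 50% in size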
# RORgamma inh: qHTS for inhibitors of ROR gamma transcriptional activity; AID 2551, 2010; 310,000 compounds, 5.4% hits; Drosophila S2 Gal4-RORgamma UAS-luciferase reporter, 20 h; Potency, µM (titrated, usually from 53.6 µM), most hits filed as inhibitors; Nuclear receptor ROR-gamma (Mus musculus), P51450; note: nearly all actives have a fitted effect of over 60% in size
# Target sequence (P51450 whole entry, looked up, the tested form may be a part): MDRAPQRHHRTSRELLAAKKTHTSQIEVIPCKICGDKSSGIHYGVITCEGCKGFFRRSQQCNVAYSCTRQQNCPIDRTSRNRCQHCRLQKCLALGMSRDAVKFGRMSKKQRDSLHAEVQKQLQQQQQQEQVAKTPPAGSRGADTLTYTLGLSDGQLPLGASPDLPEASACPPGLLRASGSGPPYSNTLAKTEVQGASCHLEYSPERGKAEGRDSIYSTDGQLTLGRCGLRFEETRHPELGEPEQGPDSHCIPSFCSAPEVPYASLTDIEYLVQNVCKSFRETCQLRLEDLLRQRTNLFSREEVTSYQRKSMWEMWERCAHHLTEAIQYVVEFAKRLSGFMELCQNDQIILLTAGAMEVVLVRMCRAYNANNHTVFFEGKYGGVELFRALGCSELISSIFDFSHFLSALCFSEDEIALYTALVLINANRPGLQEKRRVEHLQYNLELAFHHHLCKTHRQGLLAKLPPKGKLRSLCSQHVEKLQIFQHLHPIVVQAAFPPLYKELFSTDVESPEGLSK
#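 Luciferase reporter read in Schneider cells carrying Gal4-RORγ (mouse) and UAS-Photinus luciferase; cells given compound 1 h before 700 uM copper sulfate induction, then incubated 20 h at ambient temperature.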
# FBPA coupling cs: qHTS Assay for Inhibitors of Fructose-1,6-bisphosphate Aldolase from Giardia Lamblia: Coupling assay counterscreen; coupling enzyme system counterscreen, AmpLite Red fluorescence; activity change, negative = inhibition, % at 58.2 µM, hits read low; 290,000 compounds, 0.67% hits; in the data active = activity change below about -30%
#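 Counterscreen of the coupled detection system alone, without aldolase: glyceraldehyde-3-phosphate coupling enzymes plus AmpLite Red readout. Compounds at 57.5 uM final, 10 min RT preincubation, 20 min RT reaction, fluorescence 525/598 nm.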
# TSHR antag: Antagonists of the Thyroid Stimulating Hormone Receptor: HTS campaign. AID 504810, 2011. 330,000 compounds, 0.2% hits. Thyrotropin receptor (Homo sapiens), P16473. activity change, negative = inhibition, % at 11.5 µM. TSHR-expressing cells, TSH-stimulated cAMP HTRF, 2 h; stronger effect = lower value;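 active = activity change below a set negative limit, meaning inhibition stronger than a set level, cut at about -70% in these data; inconclusive = activity change between two set negative limits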
#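 TSHR-expressing cells, 200/well, pre-treated with compound, then stimulated with EC80 TSH (4nM final) for 2 hours at 37 deg C. cAMP measured by competitive HTRF: anti-cAMP cryptate antibody in lysis buffer plus cAMP-d2, read after 30 minutes at room temperature.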
# A number is an active result; - = inactive; ? = inconclusive; . = no result shown; [ ] = another dose, or the depositor's remark. Unless noted, calls come from the whole dose curve; as a rule, active = well fitted curve in the direction sought with a large enough effect; inconclusive = small, poorly fitted or top-dose-only effect, or another doubt; inactive = no such curve, though single readings can be large; an effect the other way counts as inactive or inconclusive.
SMILES,ELG1 repair inh,VP16 counter,RORgamma inh,FBPA coupling cs,TSHR antag
COc1ccc(NC(=S)NCCc2ccc(Cl)cc2)c(OC)c1,-,11µM,4.5µM,-,-
O=C1CC(O)(C(F)(F)F)Oc2c1ccc1ccccc21 (stereo not given),-,-,-,-,-
CCCn1nnc(NC(=O)c2ccc3ccccc3c2)n1,?,-[10 µM],-,-,-
CC1(C)CC2CC(C)(CN2S(=O)(=O)c2ccc(C(=O)Nc3ccc(Cl)c(S(=O)(=O)N4CCOCC4)c3)cc2)C1 (stereo not given),-,13µM,?,-,-
O=C(Nc1ccc2ccccc2c1)c1ccc2[nH]c(=O)c(=O)[nH]c2c1,-,-,-,-,-
CNC(=O)NC(=O)C(C)OC(=O)CCCSc1nc2ccccc2s1 (stereo not given),-,4.47µM,7.08µM,-,-
COC(=O)CSc1nc(N)c2c3c(sc2n1)C(c1ccccc1)SC(c1ccccc1)C3 (stereo not given),-,11µM,10µM,-,-
CCCN(CCC)S(=O)(=O)c1ccc(C(=O)Nc2nnc(-c3cccc(OC)c3)o2)cc1,?,0.63µM,0.4µM,-,-
CCn1c(C)c(C(C)=O)c(N2CCN(c3ccccc3)CC2)nc1=S,-,-,-,-,-
COc1cc(CNn2c(C)n[nH]c2=S)cc(Cl)c1OCc1ccccc1,-,-,7.9µM,-,-
O=C(NC(=S)NCCc1ccc(Cl)cc1)c1ccco1,-,?,8.91µM,-,-
COCC(C)n1c(COc2ccccc2F)nnc1SCC(=O)Nc1oc(C)c2c(C)n[nH]c(=O)c12 (stereo not given),-,.,.,.,-
Cn1c(CNC(=O)c2ccc3c(c2)OCO3)nnc1SCC(=O)Nc1ccccc1F,-,-,-,-,-
O=C(NNC(=S)Nc1ccccc1Cl)c1ccccc1,?,-,12.6µM,-,-
COc1cccc(/C=N/NC(=O)c2c(-c3ccccc3)noc2C)c1,-,-,-,-,-
COc1ccc(C2C(C(=O)N3CCN(c4ccccc4)CC3)c3ccccc3C(=O)N2C)cc1 (stereo not given),20.6µM,-,-,-,-
Cc1ccc(-n2c(C)nc3c(cnn3-c3ccc(F)cc3)c2=O)cc1C,?,6.31µM,?,-,-
Cc1cc(/C=N/NC(N)=S)c(C)n1-c1ccc(Br)cc1,?,-[10 µM],0.56µM,-,-
Cc1ccc2[nH]c3c(N4CCc5ccccc5C4)ncnc3c2c1,?,3.2µM,?,-,?
COc1ccc2occ(C(=O)c3ccccc3)c2c1,?,-,-,-,-
C[C@@H](C(=O)Nc1ccc2ccccc2c1)[C@@H]1C[C@@]1(C)[C@@H](NS(=O)(=O)c1ccccc1)c1ccccc1,.,-,-,-,.
O=c1c2cc(N3CCOCC3)ccc2[nH]c(=S)n1CCc1ccccc1,-,3.2µM,2µM,-,-
NNc1nnc(-c2ccccc2)c(-c2ccccc2)n1,?,?,11µM,-,-
COc1ccc(C(C(=O)NC2CCCCC2)N(C(=O)c2ccco2)c2ccccc2C(C)=O)cc1OC (stereo not given),?,-,-,-,-
O=C(NC(=S)Nc1ccc(F)cc1)C1CCCCC1,?,10µM,8.9µM,.,-
SMILES,ELG1 repair inh,VP16 counter,RORgamma inh,FBPA coupling cs,TSHR antag
CCNC(=S)N(CCc1ccc(OC)c(OC)c1)Cc1cc2cc(OC)ccc2[nH]c1=O,?,-,-,-,-
C=CC1=C(C(=O)O)N2C(=O)C(NC(=O)Cc3ccccc3)C2SC1 (stereo not given),-,-,-,-42,-
CCCNC(=O)C1CN(C(=O)c2nn(Cc3ccccc3)c(=O)c3ccccc23)c2ccccc2O1 (stereo not given),?,.,.,.,-
CN1CCc2c(OCC(=O)N3CCC(Cc4ccccc4)CC3)cccc2C1=O,9.2µM,-,-,-,-
CCc1ccccc1NC(=O)COC(=O)c1c(C)nsc1NC,-,.,.,.,-
CN(CC(=O)Nc1ccc(Cl)c(C(F)(F)F)c1)C(=O)/C=C/c1cccs1,-,.,.,.,-
Nc1c(C(=O)NCc2ccccc2)c2nc3ccccc3nc2n1CCCN1CCOCC1,21µM,-,-,-,-
CCN(C(=O)COC(=O)c1ccc[nH]c1=O)c1cccc2ccccc12,-,.,.,.,-
CC(Sc1nnc(-c2ccccc2)c(-c2ccccc2)n1)C(=O)N1CCc2ccccc21 (stereo not given),-,11µM,2.2µM,-,-
CNC(=O)C1(C)C=CCN1C(=O)OC (stereo not given),.,?,-,-,.
CC(C)(C)c1ccc(/C=N/Nc2ccc(C(=O)O)cc2)cc1,?,17.8µM,0.02µM,-,-
Cc1ccc(-c2n[nH]c(=S)n2/N=C/C=C\c2ccccc2[N+](=O)[O-])cc1,-,-,?,-,-
CCCCCCCN1C(Nc2ccccc2)=NC[C@@H]1Cc1ccccc1,-,-,-,-,-
Cc1noc(C)c1-c1nc(Nc2ccc(F)cc2)c2ccccc2n1,.,-,-,-,.
Cc1nn(C)c(C)c1S(=O)(=O)N(CC(=O)NCCCN1CC(C)CC(C)C1)c1ccc(C(C)C)cc1 (stereo not given),?,-,-,-,-
C/C(=N\NC(=O)Cc1ccc(Cl)cc1)c1cccc(NC(=O)c2cccnc2)c1,?,-,-,.,-
COc1ccc(-c2nnc3n2N=C(c2cc(OC)ccc2OC)CS3)c(OC)c1,.,-,-,-,.
CC(C)NC(=O)NC(=O)COC(=O)c1ccccc1F,-,-,11µM,-,-
CCC(=O)NC(c1cccs1)c1cc(Br)c2cccnc2c1O (stereo not given),.,.,.,.,-
COc1ccc(Cn2nnnc2CN(Cc2cc3ccc(C)cc3[nH]c2=O)C2CCCC2)cc1,13µM,-,-,-,-
O=C(O)c1ccc(Nc2ccc([N+](=O)[O-])c3nonc23)cc1,-,-,-,-,-
O=C(C1CCC(Cn2c(=S)[nH]c3ccccc3c2=O)CC1)N1CCOCC1 (stereo not given),-,?,11µM,-,-
CN(C)Cc1ccccc1-c1cncnc1NCc1cccnc1,.,-,-,-,.
Cc1cc(C(=O)CN2C(=O)C3CC=CCC3C2=O)c(C)n1-c1ccccc1 (stereo not given),?,13µM,?,-,-
